Compound activity (PubChem BioAssay)
Only some compounds are listed: those with a hit (about 31% of all), similar ones and a draw of the others.
CYP2C19 act = activators of human cytochrome P450 2C19. P33261. recombinant CYP2C19, luciferin-H EGE luminescence; hits give high values; 0 = fully inhibited enzyme, 1 = untreated enzyme. activation factor at 5 µM. 96,000 tested, under 10 active. AID 1025;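 active = activation factor of at least 2 at 5 µM in the primary screen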
CYP2C9 act = CYP2C9 (human) activation | P11712 | AID 1024 | activation factor at 5 µM | actives 1.4% (n = 96,000) | recombinant CYP2C9, luciferin-H conversion, luminescence; hits give high values; factor 1 = untreated enzyme, 0 = blocked;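 active = activation factor of 2 or more for CYP2C9 at a 5 µM dose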
PLAP act = activators of human placental alkaline phosphatase | P05187 | actives 1.2% (n = 96,000) | activation fold at 20 µM | purified PLAP enzyme, luminescent substrate read-out; hits give high values; in the data active = activation fold above about 2
Target sequence (P05187 whole entry, looked up): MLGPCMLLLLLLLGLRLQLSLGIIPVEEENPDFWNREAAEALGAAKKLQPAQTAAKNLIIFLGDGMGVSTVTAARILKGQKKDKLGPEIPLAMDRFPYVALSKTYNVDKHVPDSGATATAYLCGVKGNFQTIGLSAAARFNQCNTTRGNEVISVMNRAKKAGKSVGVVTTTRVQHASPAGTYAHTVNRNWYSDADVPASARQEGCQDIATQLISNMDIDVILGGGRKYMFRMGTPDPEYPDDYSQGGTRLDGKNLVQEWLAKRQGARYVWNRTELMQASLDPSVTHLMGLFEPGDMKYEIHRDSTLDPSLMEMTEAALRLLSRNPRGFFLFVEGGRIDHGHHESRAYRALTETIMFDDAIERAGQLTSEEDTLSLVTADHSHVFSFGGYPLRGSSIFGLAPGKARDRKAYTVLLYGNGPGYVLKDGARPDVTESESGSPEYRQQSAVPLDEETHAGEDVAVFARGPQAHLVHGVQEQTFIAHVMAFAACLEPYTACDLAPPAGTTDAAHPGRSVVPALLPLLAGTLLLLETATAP
CYP2C9 inhib = blocks human cytochrome P450 2C9. AID 777. P11712. actives 20% (n = 96,000). inhibition, % at 5 µM. CYP2C9 Supersomes, luciferin-H conversion, luminescence;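 active = blocking of liver enzyme CYP2C9 beyond about 50% at 5 µM, limit read from the data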
CYP2C19 inh = blocks human cytochrome P450 2C19; P33261; CYP2C19 Supersomes, luciferin-H EGE luminescence, 30 min; inhibition, % at 5 µM; actives 21% (n = 96,000); AID 778;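 active = CYP2C19 inhibition above a set limit at 5 µM in the primary screen, cut at about 50% in these data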
Large screens that a line does not name were inactive.

C=Cn1ccnc1P(=S)(c1ccc2c(c1)c1ccccc1n2CC)c1nccn1C=C	none
O=C(OCC(=O)N1CCN(C(=O)c2ccco2)CC1)c1ccccc1OCc1ccc(Cl)cc1	CYP2C9 inhib 77
O=c1c2ccccc2nc(SCc2cn3ccsc3n2)n1-c1ccccc1	CYP2C9 inhib 93.7, CYP2C19 inh 83.7
Cc1ccc(C)c(C(=O)C(C)OC(=O)c2cccn2C)c1 (stereo unspecified)	none
C/C(=N\NS(=O)(=O)c1ccc(Cl)c([N+](=O)[O-])c1)c1ccc(C)o1	CYP2C9 inhib 88.0, CYP2C19 inh 83.1
C=CCn1c(SCn2nnc3ccccc3c2=O)nc2scc(-c3cccs3)c2c1=O	CYP2C9 inhib 72
O=C(Cc1ccccc1)NC1CCN(S(=O)(=O)c2ccc(C(=O)O)cc2)CC1	none
Cc1noc(C)c1C(=O)OCC(=O)c1c[nH]c2ccccc12	CYP2C9 inhib 88, CYP2C19 inh 91
Clc1ccc(-c2nnc3n2CCCC3)cc1Cl	none
O=C(Nc1ccc(N2CCOCC2)c(C(=O)O)c1)c1ccco1	none
Cc1cc(O)c(C(C)C)cc1NC1=NS(=O)(=O)c2ccccc21	none
CCOCCCNC(=O)C1CCCN1C(=O)NC1CCCCC1 (stereo unspecified)	none
O=S(=O)(NC1CCCC1)c1ccc(S(=O)(=O)N(Cc2cccs2)CC2CCCO2)cc1 (stereo unspecified)	CYP2C9 inhib 97, CYP2C19 inh 97
C=CCNc1ncnc2c1cnn2-c1cccc(C)c1	CYP2C9 inhib 73, CYP2C19 inh 66
COc1cc2oc3ccccc3c2cc1N(CC(=O)N(C)C)S(=O)(=O)c1ccc(C)cc1	CYP2C9 inhib 63.3
CC(C)OC(=O)c1cccnc1SCc1cc(=O)n2ccccc2n1	CYP2C9 inhib 51.7
NC(=O)NC(=O)Nc1ccccc1Cl	none
O=C(O)C1C2C=CC(C2)C1C(=O)NC1CCN(Cc2ccccc2)CC1 (stereo unspecified)	none
CCCSc1ncc(Cl)c(C(=O)Nc2ccc(S(=O)(=O)N3CC(C)OC(C)C3)cc2)n1 (stereo unspecified)	CYP2C9 inhib 86, CYP2C19 inh 54
NS(=O)(=O)c1cccc(NC(=O)Cn2cnc3ccccc3c2=O)c1	none
CC(C)CN(CC(C)C)C(=O)CS(=O)(=O)Cc1ccccc1	CYP2C19 inh 62
CCCCOc1ncnc2c1[nH]c1ccccc12	none
CCCCN(Cc1ccccc1)C(=O)c1cnc2n(c1=O)CCS2	none
CC1(C)CC(=O)C=C(Nc2ccc(Br)cn2)C1	none
CCOc1ccc2noc3c2c1C(=O)c1ccccc1-3	none
O=c1nc(-c2ccccc2)cn[nH]1	none
O=P(CCCCCCCCCP(=O)(c1ccccc1)c1ccccc1)(c1ccccc1)c1ccccc1	CYP2C9 inhib 99, CYP2C19 inh 80 (no result: PLAP act)
CCOC(=O)c1c(NC(=S)NC(=O)c2ccc(Cn3cc(Cl)cn3)o2)sc2c1CCCCC2	none
Cc1nn(C(=O)c2ccco2)c(C)c1CN1C(=O)c2ccccc2C1=O	CYP2C9 inhib 96
CC(=O)N1CCc2cc(NS(=O)(=O)c3cccs3)ccc21	CYP2C9 inhib 89.2, CYP2C19 inh 61.6
O=C(Oc1ccc2c(c1)OCC2=O)c1ccccc1	none
CC(=O)Nc1cccc(C(=O)OCc2ccc(C(=O)Oc3ccc(Cl)cc3)cc2)c1	none
CCCNC(=O)C(NS(=O)(=O)c1ccc2c(c1)c(=O)n(C)c(=O)n2C)c1ccccc1 (stereo unspecified)	none
COc1ccc(NC(=O)C2CCCCN2CC(=O)OCc2ccccc2)cc1OC (stereo unspecified)	CYP2C9 inhib 62, CYP2C19 inh 67
Cc1cccc(Sc2nc(-c3ccccc3)ccc2C#N)c1	none
Cc1cc(C)n(-c2ccc(C(=O)N3CCc4ccccc43)cc2)n1	CYP2C9 act 2
COc1ccc(CCNC2CC(=O)N(CCc3ccccc3)C2=O)cc1 (stereo unspecified)	CYP2C19 inh 70.4
CC(C)Oc1ccccc1-c1nc(SCC(=O)O)n[nH]1	none
O=C(NC1CCCCC1)n1c(=O)oc2ccc(Cl)cc21	none
COc1cc2cc(CN(CCCO)S(=O)(=O)c3ccccc3)c(=O)[nH]c2cc1OC	none
CNc1oc(Cc2ccccc2)nc1S(=O)(=O)c1ccc(Cl)cc1	none
O=C1CCC(C(=O)NCCCn2ccnc2)N1 (stereo unspecified)	none
O=C(NCC(=O)N(c1cccc(F)c1)C(C(=O)NCC1CCCO1)c1ccccc1)c1ccco1 (stereo unspecified)	none
CCOc1cc2[nH]c(=O)n(CCC(=O)NCCc3ccccc3)c(=O)c2cc1OCC	none
CCOC(=O)c1cnn(-c2nc(-c3ccc(C)cc3)cs2)c1C(F)(F)F	none
Cn1c(=O)cc(SCC(=O)Nc2cccnc2)c2ccccc21	CYP2C9 act 2
COc1ccccc1NC(=O)c1oc2ccc(C)cc2c1C	CYP2C9 act 2
O=C(Nc1cc(Cl)cc(Cl)c1)c1cccc(OC(F)F)c1	none
COc1cccc(NC(=O)CN2C(=O)C3(OCCCO3)c3ccccc32)c1	none
CCn1c(SCc2nc3ccccc3nc2C)nnc1-c1cccs1	CYP2C19 inh 92.6
CC1(C)Cc2c(C#N)c(SCC(=O)c3ccccc3)nc(N3CCOCC3)c2CO1	CYP2C9 inhib 92, CYP2C19 inh 62
CCOC(=O)c1cc(-c2ccccc2)sc1NC(=S)Nc1cccc(C)n1	none
CCN(C1CCCCC1)S(=O)(=O)c1cc(C)ccc1OC	CYP2C9 inhib 94, CYP2C19 inh 86
COc1ccc(C(=O)NCCn2cc(SCC(=O)Nc3cc(C)on3)c3ccccc32)cc1OC	CYP2C19 inh 56
CCCCOC(=O)C1Cc2ccccc2C(=O)O1 (stereo unspecified)	CYP2C19 inh 85.0
NC(=O)c1cc(-c2ccccc2)sc1NC(=O)Cc1ccc(S(=O)(=O)N2CCOCC2)s1	CYP2C9 inhib 51.6
CC1(C)Cc2cccc(OCC(=O)Nc3ccccc3N3CCOCC3)c2O1	CYP2C9 inhib 56.4, CYP2C19 inh 90.9
O=C(CSc1nc2ccccc2c(=O)n1NC(=O)Cc1ccccc1)NCc1ccccc1	CYP2C9 inhib 92.8
O=C(CC(Nc1ccccc1Cl)C(=O)OCC(=O)c1cccs1)c1ccccc1 (stereo unspecified)	CYP2C9 inhib 62, CYP2C19 inh 65
CC(Oc1ccc(-c2ccccc2)c(F)c1)c1ccn(S(=O)(=O)c2ccc(Br)cc2)n1 (stereo unspecified)	CYP2C9 inhib 71.3, CYP2C19 inh 58.5
COc1ccc(Cn2nnnc2C(C(C)C)N2CCN(c3ccccc3OC)CC2)cc1 (stereo unspecified)	CYP2C9 inhib 97, CYP2C19 inh 92
COc1ccc(CCC(=O)Nc2cc(Cl)ccc2OC)cc1	CYP2C19 inh 100
